The record followed here is PubChem BioAssay (NCATS).

Records with an inconclusive call do not appear. Values without a mark were called inactive. Calls of active or inactive are those of the source. The call rests on the fitted dose curve; in most records, active means well fitted cell-killing curve with a large enough effect; inconclusive means small, poorly fitted or top-dose-only effect; inactive means no such curve, though single readings can be large or run the other way.
Potency means the concentration at half of the fitted maximal effect.

A short description of this assay: qHTS of pediatric cancer cell lines to identify multiple opportunities for drug repurposing: Confirmatory screen for U-2 OS cells (AID 1347122). Further: nearly all actives have a fitted effect of over 65% in size. The settings on record: U-2 OS osteosarcoma cell viability; series mostly up to 45.9 µM; activity change, negative = cytotoxicity: at the top concentration. An excerpt:
Drug repurposing or repositioning has been offered as a strategy for drug development in oncology programs. This approach has special potential for childhood cancers and other rare or orphan diseases, where the expected return on new drug development has been a disincentive to pharmaceuticals.
In this project we exploit the poly-pharmacology of drugs to discover new indications via phenotypic screening of a panel of 19 well-characterized cell lines derived from solid tumors seen in children and adolescents. The goal is to identify approved drugs with previously unrecognized anticancer properties that has the potential to reveal new mechanisms and biological processes involved in carcinogenesis or drug resistance. We employed a titration-based paradigm (quantitative high-throughput screening or qHTS), where all compounds were tested at multiple concentrations for their effect on cell viability. Concentration-response curves (CRCs) were derived directly from the primary screen, and both potency and efficacy values were used to identify compounds with robust bioactivity profiles. We screened the NIH Chemical Genomics Center (NCGC) Pharmaceutical Collection (NPC) and Mechanism Interrogation Plate (MIPE) small molecule collections of approved and investigational compounds against these cell lines; and measured metabolically active cells after 48 hours of compound treatment as a proxy for cell viability.
Assay Submitter: Nathalia J. Martinez, National Center for Advancing Translational Sciences, National Institutes of Health, Rockville, MD, USA; email: natalia.martinez@nih.gov
[1] Shen, M et al. Quantitative high-throughput phenotypic screening of pediatric cancer cell lines identifies multiple opportunities for drug repurposing. Oncotarget 2017 Dec 19;9(4):4758-4772. PMID 29435139.
The cells were obtained from University of North Carolina (UNC), Pediatric Preclinical Testing Program (PPT), and Coriell Institute (CI).
qHTS cell viability assay:
Cells were assayed in growth media at a density of 500-1,000 cells/well. Five microliters of cells were dispensed into 1,536-well, white, solid-bottom, TC-treated plates (Greiner Bio One) using a multidrop dispenser and incubated at 37 degrees C, 5% CO2, under a humidified atmosphere for 5 hours. Twenty-three nanoliters of compounds and controls (neutral control DMSO or positive control bortezomib at final concentration of 2.3 µM) were subsequently transferred by Kalypsys pintool. For primary screens, the MIPE collection was tested at 11-point dilutions (final concentrations range from 0.78 nM to 46 µM) and the NPC collection at 8-point dilutions (final concentrations range from 0.59 nM to 46 µM). Compounds tested in follow-up screens were assayed at 11-point dilutions. Cells were incubated for 48 hours, followed by addition of 3 µL of CellTiter-Glo (Promega). After a 15 min incubation at room temperature, samples were analyzed for luminescence intensity using a ViewLux High-throughput CCD imager equipped with clear filters.
(In general: Quantitative high-throughput screening tests each substance at several concentrations.)
Consider `CC(C)C[C@H](NC(=O)c1cc2ccccc2s1)C(=O)N1CCN(C(=O)[C@H](CO)NS(=O)(=O)c2ccc(Cl)cc2Cl)CC1`, for which the Potency was 29.3 nM (active).
As to `CC1CNc2c(cccc2S(=O)(=O)N[C@@H](CCCN=C(N)N)C(=O)N2CC[C@@H](C)C[C@@H]2C(=O)O)C1` (stereo not given in full), the “activity change, negative = cytotoxicity” value was 11%.
As to `CCC(=O)OCC(=O)[C@@]1(OC(=O)CC)[C@@H](C)C[C@@H]2[C@H]3CCC4=CC(=O)C=C[C@]4(C)[C@@]3(F)[C@@H](O)C[C@@]21C`, the “activity change, negative = cytotoxicity” value was -7.95%.
`COc1ccc(-c2ccc3ncc4c(c3c2)n(-c2ccc(N3CCNCC3)c(C(F)(F)F)c2)c(=O)n4C)cn1`: the Potency was 465 nM (active).
`N#CC(=C1Nc2ccccc2S1)c1ccnc(OCc2ccc(CN3CCOCC3)cc2)n1`: the “activity change, negative = cytotoxicity” value is 4.8%.
For the molecule `CN1CCN(c2ncc(-c3cc(Cl)cc(Cl)c3Cl)c(N)n2)CC1`, the “activity change, negative = cytotoxicity” value is -15.9%.
Turning to `C[C@@H]1[C@H](O)[C@@H](C)C=CC=CC=CC=CC=CC=CC=C[C@H](O[C@@H]2O[C@H](C)[C@H](O)[C@H](N)[C@@H]2O)C[C@@H]2O[C@](O)(C[C@@H](O)C[C@@H](O)[C@H](O)CC[C@@H](O)C[C@@H](O)CC(=O)O[C@H]1C)C[C@H](O)[C@@H]2C(=O)O`, the “activity change, negative = cytotoxicity” value is 29.7%.
Regarding `CON(C)C(=O)N1N=C(c2cc(F)ccc2F)S[C@]1(CCCN)c1ccccc1`, the Potency is 46.5 nM (active).
For the molecule `CCC[C@H](Nc1nc(-c2ccc(NC(=O)NCC)c(OC)c2)ncc1C)c1cccnc1`, the Potency was 233 nM (active).
For `CNC(=O)[C@H](CC1=CN=C2C=CCC=C12)NC(=O)[C@@H](CC(=O)NO)CC(C)C`, the Potency is 4140 nM (active).
Turning to `C[C@@]1(C(=O)Nc2ccc(F)nc2)CCCN1c1nc(Nc2cc(C3CC3)[nH]n2)c2cccn2n1`, the Potency is 1650 nM (active).
For `Cc1c(C(=O)Nc2ccc(N3C[C@@H](C)O[C@@H](C)C3)nc2)cccc1-c1ccc(OC(F)(F)F)cc1`, the Potency was 18500 nM (active).
With `CC(C)CN(C[C@@H](O)[C@H](Cc1ccccc1)NC(=O)O[C@H]1CO[C@H]2OCC[C@H]21)S(=O)(=O)c1ccc(N)cc1`, the “activity change, negative = cytotoxicity” value was 5.15%.
For `CSc1cccc(Nc2ncc3cc(-c4c(Cl)cccc4Cl)c(=O)n(C)c3n2)c1`, the Potency is 3290 nM (active).
Regarding `CO[C@H]1/C=C\O[C@@]2(C)Oc3c(C)c(O)c4c(O)c(c5c(nc6cc(C)ccn65)c4c3C2=O)NC(=O)C(C)=CC=C[C@H](C)[C@H](O)[C@@H](C)[C@@H](O)[C@@H](C)[C@H](OC(C)=O)[C@H]1C`, the “activity change, negative = cytotoxicity” value is -1.37%.
For `O=c1[nH]nc(OCCCc2ccc(Cl)cc2)c(NCc2cccnc2)c1Br`, the Potency is 7370 nM (active).
Consider `NC(N)=Nc1nc(CSCCC(N)=NS(N)(=O)=O)cs1`, for which the “activity change, negative = cytotoxicity” value is 24.5%.
For `CCC(c1ccc(O)cc1)C(CC)c1ccc(O)cc1` (stereo not given), the “activity change, negative = cytotoxicity” value was -29.4%.
Take `Cc1ccc(C(=O)N(CCCN)[C@@H](c2nc3cc(Cl)ccc3c(=O)n2Cc2ccccc2)C(C)C)cc1`: the Potency was 60.3 nM (active).
Consider `O=C1NC(=O)C(c2cnc3ccccn23)=C1c1cn2c3c(cccc13)CN(C(=O)N1CCOCC1)CC2`, for which the “activity change, negative = cytotoxicity” value was 8.11%.
As for `Nc1ncnc2c1ncn2[C@@H]1O[C@H](CO)[C@@H](O)[C@@H]1O`, the Potency is 10400 nM (active).
With `COc1cc2c(cc1OC)[C@@H]1Cc3ccc(OC)c(OC)c3CN1CC2`, the “activity change, negative = cytotoxicity” value is 14.1%.
Regarding `CN(C)CC[C@H](CSc1ccccc1)Nc1ccc(S(=O)(=O)NC(=O)c2ccc(N3CCN(Cc4ccccc4-c4ccc(Cl)cc4)CC3)cc2)cc1[N+](=O)[O-]`, the Potency was 737 nM (active).
With `Cc1nn(Cc2ccccc2Cl)c(C)c1CN(C)CC(O)COc1ccc(Cl)cc1` (stereo not given), the Potency was 18500 nM (active).
Take `CN(C)CCN(C)C(=O)c1ccc(NC(=O)Nc2ccc(-c3nc(N4CCOCC4)c4ccn(CC(F)(F)F)c4n3)cc2)cc1`: the Potency was 3690 nM (active).
With `CC(=O)N1CCN(c2ccc(OCc3nn(C)c(C)c3-c3cccc4c(CCCOc5cc(C)c(Cl)c(C)c5)c(C(=O)O)n(Cc5cccnc5)c34)cc2)CC1`, the “activity change, negative = cytotoxicity” value was -14.9%.
With `CC1(C)OC2CC3C4CC(F)C5=CC(=O)C=CC5(C)C4C(O)CC3(C)[C@]2(C(=O)CO)O1` (stereo not given in full), the result was inactive.
Take `CCN(CCO)CCCOc1ccc2c(Nc3cc(CC(=O)Nc4cccc(F)c4)[nH]n3)ncnc2c1`: the “activity change, negative = cytotoxicity” value is 27.8%.
In the case of `Cc1ccc(C(=O)N(CCCN)[C@@H](c2oc3cc(Cl)ccc3c(=O)c2Cc2ccccc2)C(C)C)cc1`, the Potency was 36.9 nM (active).
Regarding `CC1C(=O)OC2C(O)C34C5CC(C(C)(C)C)C36C(OC(=O)C6O)OC4(C(=O)O5)C12O` (stereo not given), the “activity change, negative = cytotoxicity” value was 8.84%.
With `COc1cc2c(cc1Cc1cccc(Cl)c1F)c(=O)c(C(=O)O)cn2[C@H](CO)C(C)C`, the “activity change, negative = cytotoxicity” value is -29.5%.
Take `C=CC(=O)Nc1cccc(Sc2nc(Nc3ccc(N4CCN(C)CC4)cc3)ncc2Cl)c1`: the Potency was 16500 nM (active).
For the molecule `Cc1cnc(-c2cc(N3CCN(C(=O)CCS(C)(=O)=O)CC3)ncc2Cl)c(C)c1`, the “activity change, negative = cytotoxicity” value is -1.68%.
Still for that read-out and setting: for `CCC[C@H](N[C@@H](C)C(=O)N1[C@@H]2CCCC[C@H]2C[C@H]1C(=O)O)C(=O)OCC` the value was 14%.
`C=C1[C@H](n2cnc3c(=O)[nH]c(N)nc32)C[C@H](O)[C@H]1CO`: the “activity change, negative = cytotoxicity” value is 17.4%.
For `Nc1ccc(-c2ccc3ncc4ccc(=O)n(-c5cccc(C(F)(F)F)c5)c4c3c2)cn1`, the Potency was 185 nM (active).
`O=C(c1ccc(F)c(F)c1Nc1ccc(I)cc1F)N1CC(O)([C@H]2CCCCN2)C1`: the Potency was 2610 nM (active).
With `CC1(COc2ccc3c(c2)ncn3-c2ccc3cccc(N4CCC(N)CC4)c3n2)COC1`, the Potency is 10400 nM (active).
`CC(C)CN(C[C@H](O)[C@H](Cc1ccccc1)NC(=O)O[C@H]1CCOC1)S(=O)(=O)c1ccc(N)cc1`: the “activity change, negative = cytotoxicity” value was -2.31%.
As to `CCNC(=O)c1noc(-c2cc(C(C)C)c(O)cc2O)c1-c1ccc(CN2CCOCC2)cc1`, the Potency is 117 nM (active).
